From PubChem BioAssay
TRPV1 agonist – HTS Assay for Compounds that Act as Agonists of the Vanilloid Receptor 1. activation, % at 8.33 µM. actives 0.19% (n = 320,000). Transient receptor potential cation channel subfamily V member 1 (Homo sapiens), Q8NER1. TRPV1-expressing cells, Fluo-8 calcium influx, agonist mode; in the data active = activation above about 80%; inconclusive = between about 30% and that limit
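Fluo-8 calcium influx in TRPV1-expressing cells, kinetic read (ex 480/em 520 nm). Compound added and read 3 min for agonist activity, followed by capsaicin at EC20 final and 2 min further read for enhancement.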
ELG1 DNA repair – qHTS screen for small molecules that inhibit ELG1-dependent DNA repair in human embryonic kidney (HEK293T) cells expressing luciferase-tagged ELG1 | HEK293T ELG1-luciferase reporter, luminescence, 16 h; DNA damage induced by 5-fluorouridine | Potency, µM (titrated, usually from 46.1 µM), actives largely listed as inhibitors | actives 2.3% (n = 330,000); also: nearly all actives have a fitted effect of over 55% in size
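Reporter activity after DNA damage by 5-fluorouridine is monitored. Compound-treated cells incubate 16 hr at 37 °C, then ONE-Glo is added for 30 min before luminescence reading.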
TRPV1 potentiator – HTS Assay for Compounds that Act as Potentiators of the Vanilloid Receptor 1; Transient receptor potential cation channel subfamily V member 1 (Homo sapiens), Q8NER1; potentiation, % at 8.33 µM; AID 540277, 2011; actives 0.02% (n = 320,000); TRPV1-expressing cells, Fluo-8 calcium influx, capsaicin EC20 potentiation; in the data active = potentiation above about 80%; inconclusive = between about 30% and that limit
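Fluo-8 calcium influx in TRPV1-expressing cells, kinetic read (ex 480/em 520 nm). Compound added and read 3 min for agonist activity, followed by capsaicin at EC20 final and 2 min further read for enhancement.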
Giardia killer – Small Molecules that selectively kill Giardia lamblia: qHTS; Giardia lamblia trophozoite viability; activity change, % at 7.66 µM, hits read low; actives 0.15% (n = 340,000); in the data active = activity change below about -80%; inconclusive = between about -30% and that limit;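 also: parasites exposed to compound for two days anaerobically before the ATP read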
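Giardia lamblia trophozoites (100 cells/well) were incubated with compounds for 48 h at 37 deg C under anaerobic conditions. Viability was read as ATP content by one-step luminescence after 15-30 min at room temperature.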
FUS suppressor – qHTS for Suppressors of FUS Proteinopathy: Primary screen using FUS-linked yeast assay; S. cerevisiae FUS-expressing, growth rescue, OD600, 24 h; actives 0.24% (n = 390,000); Potency, µM (series often up to 76.6 µM), hits mostly activators; AID 1347120, 2019; also: nearly all actives have a fitted effect of over 55% in size
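Cultures pregrown in 2.5% raffinose medium are shifted to minimal medium containing 2% galactose to express toxic FUS. Compounds are tested at several concentrations. After 24hr at 30C, growth is quantified at 600 nm absorbance.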
A number is an active result; n = inactive; u = inconclusive; x = no result shown. The list is not random: actives were taken first. Their share in the collection is about 2.3%. Unless noted, calls follow the shape of the dose curve; as a rule, active = well fitted curve in the direction sought with a large enough effect; inconclusive = small, poorly fitted or top-dose-only effect, or another doubt; inactive = no such curve, though single readings can be large; an effect the other way counts as inactive or inconclusive.

SMILES	TRPV1 agonist	ELG1 DNA repair	TRPV1 potentiator	Giardia killer	FUS suppressor
COc1ccc(-c2csc(N3CCN(c4cc(C)nc5ccccc45)CC3)n2)cc1OC	n	8.2µM	n	n	u
Cc1c(/C=N/NC(=O)CNc2ccccc2)c2ccccn2c1C(=O)c1ccncc1	n	18µM	n	n	n
Cc1ccc2c(c1)-c1ncc(C(=O)c3ccccc3O)cc1CO2	x	x	x	x	n
COc1ccc([N+](=O)[O-])cc1NC(=O)Nc1ccc(OC)c(OC)c1	n	15µM	n	n	n
COc1ccccc1-c1nc(-c2ccccn2)no1	n	u	n	u	n
Cc1cc(C)n(-c2nc(Nc3ccccc3)nc(-n3nc(C)cc3C)n2)n1	n	n	n	n	n
O=C(CSc1nnnn1-c1ccc2c(c1)OCCO2)Nc1nc2c(s1)CCCC2	n	21µM	n	n	n
CC(=O)N1CCc2cc(S(=O)(=O)CCC(=O)N3CCc4ccccc4C3)ccc21	n	n	n	n	n
CCn1c(SCC(=O)NCc2cccs2)nnc1-c1ccncc1	n	n	n	n	n
O=C(C1CCCN(S(=O)(=O)Cc2ccccc2)C1)N1CCc2ccccc21 (stereo not drawn)	n	25.9µM	n	n	n
O=C(Nc1ccccn1)c1cc(-c2cccnc2)nc2ccc(Br)cc12	n	u	n	n	n
Cc1cc(NC(=O)CC#N)n(-c2nc3ccccc3[nH]2)n1	n	12µM	n	n	n
COc1cccc(-c2sc3ccc(OC)cc3c2-c2ccc(OCCN(C)C)cc2)c1	x	u	x	n	32µM
Cc1csc(NC(=O)CSc2nc3[nH]c(=O)cc(O)c3s2)n1	x	x	x	-87.1	n
COc1ccc(S(=O)(=O)n2nc(-c3ccco3)nc2NCc2ccc(N(C)C)cc2)cc1	x	x	x	x	32µM
O=c1[nH]c(C2CCN(S(=O)(=O)c3ccc(F)cc3)CC2)nc2c1nnn2Cc1ccc2c(c1)OCCO2	n	26µM	n	n	u
O=C1CSC(c2nn(-c3ccccc3)cc2-c2cc3ccccc3oc2=O)N1Cc1ccco1 (stereo not drawn)	n	u	n	n	u
Cc1c(CC(=O)N2CCN(C(=O)C3COc4ccccc4O3)CC2)c(=O)oc2cc(O)c(Cl)cc12 (stereo not drawn)	n	u	n	n	u
Cc1ccc(OCC(=O)Nc2ccc3nc(SCCOc4ccccc4)sc3c2)cc1	x	x	x	x	n
CCC(C)(C(=O)NC1CCCC1)N(C(=O)c1ccccn1)c1ccccc1 (stereo not drawn)	n	n	n	n	n
COc1cc(F)c(C2=CC(=O)C[C@H](c3ccc4c(c3)OCO4)C2)cc1F	n	16µM	n	n	n
CC(=O)c1cccc(Nc2nc(-c3cccc([N+](=O)[O-])c3)cs2)c1	n	u	n	n	n
COc1cccc(/C=C/c2onc(C)c2S(=O)(=O)N2CCC(C(=O)N3CCCCC3)CC2)c1	x	x	x	x	n
Cc1ccc(NC(=O)NCCOCCn2c(=O)oc3ccccc32)cc1C	x	x	x	x	n
Cc1nc(N2CCOCC2)c2c(C)c(C(=O)Nc3ccccc3C(F)(F)F)sc2n1	90.5	16.4µM	n	n	n
SMILES	TRPV1 agonist	ELG1 DNA repair	TRPV1 potentiator	Giardia killer	FUS suppressor
Cc1cc(-c2ccc(C)c(S(=O)(=O)Nc3ccccc3C(F)(F)F)c2)on1	x	x	x	x	n
COCCCNC(=O)C[C@@H]1C[C@@]2(C(=O)OC)CC(C)(C)CC=C2N(Cc2ccc3c(c2)OCO3)C1=O	x	x	x	x	n
Cc1ccc(OCC(=O)N2N=C(c3ccc(Cl)cc3)CC2c2ccco2)c([N+](=O)[O-])n1 (stereo not drawn)	n	21µM	n	n	n
COc1ccc(CCNc2c(C)c(C)nc3ncnn23)cc1	n	n	n	n	n
Cc1c(C(=O)N2CCc3ccccc3C2)oc2ccc(S(=O)(=O)N3CCCCCC3)cc12	u	16µM	n	n	x
OCCNc1ncnc2ccc(Br)cc12	n	9.2µM	n	n	n
CCCCc1ccc(NC(=O)C2(C)Cc3ccccc3C(=O)O2)cc1 (stereo not drawn)	x	x	x	x	n
Cc1ccc(-c2csc(C(O)c3ccc(F)c(F)c3)n2)cc1C (stereo not drawn)	x	x	x	x	n
CCOC(=O)[C@]12CCCC=C1N(Cc1ccc(OC)cc1)C(=O)[C@@H]2CC(=O)NCC12CC3CC(CC(C3)C1)C2	x	x	x	x	18µM
